# According to PubChem BioAssay:
# The source made the active and inactive calls. Unless noted, no rule for the calls is given here.
# Key:
# [1] = compounds binding Alexa647 anti-His antibody – biochemical, small-molecule microarray, 635 nm fluorescence, artefact control for SMM control protein annotation, primary screen (AID 1128); details: higher = more signal;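 also: score merges feature fluorescence with signal-to-noise for each printed compound spot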
# [2] = system: Human papillomavirus type 1a E7 protein (residues 1-88); test: HPV1a E7 small-molecule binders, primary screen, biochemical, small-molecule microarray, residues 1-88, 635 nm (AID 1129); details: small-molecule microarray binding, fluorescence 635 nm; higher = more signal
# [3] = biological target: Focal adhesion kinase 1 (Homo sapiens) (UniProt Q05397); test: PTK2 protein binding on printed compound slides – biochemical, small-molecule microarray, 635/667 nm fluorescence, BSA, DTT, primary screen (AID 1130); details: 635 nm fluorescence, higher = more signal;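 also: composite of spot emission at 667 nm and signal to noise over triplicate slides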
# Sequence of Focal adhesion kinase 1 (Homo sapiens) (Q05397 whole entry, looked up): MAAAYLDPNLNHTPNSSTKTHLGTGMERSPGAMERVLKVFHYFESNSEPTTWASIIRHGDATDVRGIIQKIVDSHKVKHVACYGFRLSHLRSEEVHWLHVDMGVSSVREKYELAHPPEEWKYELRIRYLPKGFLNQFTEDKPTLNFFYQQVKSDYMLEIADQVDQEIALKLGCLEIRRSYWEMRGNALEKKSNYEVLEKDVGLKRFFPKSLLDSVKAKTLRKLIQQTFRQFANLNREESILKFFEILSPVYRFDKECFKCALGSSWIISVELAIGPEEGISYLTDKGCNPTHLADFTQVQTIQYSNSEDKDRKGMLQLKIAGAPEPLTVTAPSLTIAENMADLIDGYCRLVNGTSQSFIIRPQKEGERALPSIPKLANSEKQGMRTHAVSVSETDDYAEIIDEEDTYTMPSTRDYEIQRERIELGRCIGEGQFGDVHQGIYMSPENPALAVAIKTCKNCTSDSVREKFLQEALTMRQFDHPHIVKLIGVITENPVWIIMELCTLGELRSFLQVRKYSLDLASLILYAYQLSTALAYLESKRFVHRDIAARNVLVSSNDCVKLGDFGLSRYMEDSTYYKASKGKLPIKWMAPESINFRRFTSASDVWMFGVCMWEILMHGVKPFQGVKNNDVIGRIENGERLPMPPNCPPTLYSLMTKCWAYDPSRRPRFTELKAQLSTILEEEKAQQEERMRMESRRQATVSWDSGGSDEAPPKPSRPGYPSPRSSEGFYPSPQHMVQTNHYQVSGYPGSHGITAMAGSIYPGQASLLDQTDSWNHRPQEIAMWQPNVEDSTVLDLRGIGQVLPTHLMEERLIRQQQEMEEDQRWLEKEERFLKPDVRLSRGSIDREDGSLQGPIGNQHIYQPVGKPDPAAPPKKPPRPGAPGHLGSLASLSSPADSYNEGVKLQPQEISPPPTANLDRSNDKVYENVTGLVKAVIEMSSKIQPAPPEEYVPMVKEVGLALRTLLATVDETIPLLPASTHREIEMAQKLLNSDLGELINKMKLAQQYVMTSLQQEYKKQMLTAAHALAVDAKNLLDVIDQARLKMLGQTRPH
# [4] = system: Fibrinogen (Alexa647-labelled); test: Alexa647-fibrinogen binding to printed small molecules – biochemical, small-molecule microarray, 635/667 nm fluorescence, artefact control for SMM control-protein annotation, profiling panel (AID 1131); details: fibrinogen-A647 binding fluorescence, higher = more signal;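 also: z-score merges 667 nm fluorescence with per-spot signal-to-noise over triplicate slides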
# [5] = biological target: Follistatin (Homo sapiens) (UniProt P19883); test: FST protein binding to printed compounds – biochemical, small-molecule microarray, 635/667 nm fluorescence, primary screen (AID 1132); details: 635 nm fluorescence, higher = more signal
# Sequence of Follistatin (Homo sapiens) (P19883 whole entry, looked up): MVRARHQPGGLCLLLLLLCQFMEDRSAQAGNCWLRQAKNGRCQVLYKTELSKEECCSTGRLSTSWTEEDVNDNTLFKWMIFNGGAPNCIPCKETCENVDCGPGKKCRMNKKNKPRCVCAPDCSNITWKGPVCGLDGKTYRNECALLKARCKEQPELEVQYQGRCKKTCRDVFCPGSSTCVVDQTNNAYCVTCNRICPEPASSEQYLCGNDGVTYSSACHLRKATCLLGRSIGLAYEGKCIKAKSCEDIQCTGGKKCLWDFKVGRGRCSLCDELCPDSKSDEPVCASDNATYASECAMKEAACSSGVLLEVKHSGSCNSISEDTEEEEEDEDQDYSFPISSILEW
# [6] = biological target: Fibroblast growth factor 2 (Homo sapiens) (UniProt P09038); test: basic fibroblast growth factor binding to printed compounds – biochemical, small-molecule microarray, 635/667 nm fluorescence, primary screen (AID 1133); details: FGF2, fluorescence 635/667, higher = more signal
# Sequence of Fibroblast growth factor 2 (Homo sapiens) (P09038 whole entry, looked up): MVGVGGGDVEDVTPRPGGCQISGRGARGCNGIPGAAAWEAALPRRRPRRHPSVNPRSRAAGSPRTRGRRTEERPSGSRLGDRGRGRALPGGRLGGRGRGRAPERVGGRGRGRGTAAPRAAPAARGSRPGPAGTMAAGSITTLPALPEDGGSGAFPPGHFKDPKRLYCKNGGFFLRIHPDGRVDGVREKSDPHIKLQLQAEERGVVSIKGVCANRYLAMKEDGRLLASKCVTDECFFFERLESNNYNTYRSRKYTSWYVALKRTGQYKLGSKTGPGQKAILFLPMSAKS
# [7] = JC-1 mitochondrial potential readout, lung cancer cells – cell-based, A549, JC-1 fluorescence, basal, 24 h, 100 nL, profiling panel (AID 1138); details: higher = more signal;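 also: A549 lung adenocarcinoma cells under basal conditions with no added stimulus; test concentration not given here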
# Lefty1 = Lefty1 protein binding to printed compounds – biochemical, small-molecule microarray, 635/667 nm fluorescence, primary screen (AID 1139); details: fluorescence 635/667, higher = more signal
# [8] = system: wheat germ agglutinin (Triticum aestivum), Alexa647-labelled; test: Alexa647-WGA lectin binding to printed small molecules – biochemical, small-molecule microarray, 635/667 nm fluorescence, artefact control for SMM control-protein annotation, profiling panel (AID 1140); details: WGA-A647 binding, 635 nm fluorescence, higher = more signal;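 also: score merges 667 nm feature emission with signal to noise over triplicate slides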
# [9] = biological target: Luciferin 4-monooxygenase (Photinus pyralis) (UniProt P08659); test: inhibition of purified Photinus pyralis luciferase – biochemical, luminescence, purified enzyme, 2006 set, primary screen (AID 1141); details: purified firefly luciferase, SteadyGlo luminescence, 30 min; higher = more signal, called active from +8 up or from −8 down;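 also: cell-free assay with purified firefly luciferase at 100 ng per well in PBS; test concentration not given here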
# Sequence of Luciferin 4-monooxygenase (Photinus pyralis) (P08659 whole entry, looked up): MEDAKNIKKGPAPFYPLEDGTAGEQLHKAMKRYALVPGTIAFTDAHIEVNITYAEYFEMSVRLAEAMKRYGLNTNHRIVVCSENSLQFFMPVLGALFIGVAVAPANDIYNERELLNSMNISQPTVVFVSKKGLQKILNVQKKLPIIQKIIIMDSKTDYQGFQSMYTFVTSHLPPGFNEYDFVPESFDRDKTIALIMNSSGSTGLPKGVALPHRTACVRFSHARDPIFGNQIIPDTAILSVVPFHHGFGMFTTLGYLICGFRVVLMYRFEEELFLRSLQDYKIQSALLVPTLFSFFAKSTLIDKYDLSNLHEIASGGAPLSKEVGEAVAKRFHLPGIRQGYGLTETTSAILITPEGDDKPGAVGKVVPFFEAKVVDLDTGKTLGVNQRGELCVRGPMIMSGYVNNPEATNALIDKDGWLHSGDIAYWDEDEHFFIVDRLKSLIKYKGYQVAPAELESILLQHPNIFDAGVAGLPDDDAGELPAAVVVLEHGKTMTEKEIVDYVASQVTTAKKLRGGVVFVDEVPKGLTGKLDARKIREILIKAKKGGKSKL
# [10] = system: Wnt5a (protein binding on small-molecule microarray); test: small molecules binding Wnt5a protein – biophysical, small-molecule microarray, 635/667 nm fluorescence, primary screen (AID 1142); details: 635 nm fluorescence, higher = more signal;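 also: fluorescence read at 667 nm with signal to noise per printed feature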
# [11] = ATP-based viability of Huh7 replicon cells – cell-based, CellTiter-Glo luminescence, basal, 48 h, cytotoxicity control for HCV replication inhibitor project, primary screen (AID 1143); details: higher = more signal, called active from +8 up or from −8 down;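 also: Huh7 hepatoma cells carrying a hepatitis C replication reporter with no stimulus; test concentration not given here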
# [12] = Pseudomonas biofilm growth suppression – PAO1 strain, BacTiter-Glo luminescence, LB-PBS, primary screen (AID 1144); details: P. aeruginosa PAO1 biofilm, 12 h, higher = more signal
# [13] = basal CRE-LacZ reporter activity in PC12 – cell-based, unstimulated, primary screen (AID 1145); details: no forskolin, luminescence, 4.5 h, higher = more signal, called active from +8 up or from −8 down
# [14] = forskolin-driven CRE-LacZ activity in PC12 – cell-based, CRE-LacZ reporter, forskolin-stimulated, primary screen (AID 1146); details: luminescence, 4.5 h, higher = more signal, called active from +8 up or from −8 down;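 also: PC12 cells with 6xCRE LacZ reporter stimulated by forskolin 10 µM; beta-galactosidase reporter signal reflecting CREB driven transcription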
# [15] = biological target: Streptavidin (Streptomyces avidinii) (UniProt P22629); test: compounds binding control protein streptavidin – biophysical, small-molecule microarray, 635/667 nm fluorescence, artefact control for SMM compound annotation, primary screen (AID 1147); details: higher = more signal;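 also: signal reflects streptavidin binding to arrayed compounds as a control protein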
# Sequence of Streptavidin (Streptomyces avidinii) (P22629 whole entry, looked up): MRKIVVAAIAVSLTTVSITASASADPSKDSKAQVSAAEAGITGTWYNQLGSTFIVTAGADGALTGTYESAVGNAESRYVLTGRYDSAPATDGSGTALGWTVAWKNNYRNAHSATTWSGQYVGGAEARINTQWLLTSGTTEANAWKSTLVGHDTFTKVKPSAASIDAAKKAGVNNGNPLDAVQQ
# [16] = probe aInhba binding on compound microarray – biochemical, small-molecule microarray, 635/667 nm fluorescence, primary screen (AID 1148); details: higher = more signal;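 also: score merges 667nm spot fluorescence with signal-to-noise for antibody binding to printed compounds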
# Torsin-1A (Homo sapiens) [17] = biological target: Torsin-1A (Homo sapiens) (UniProt O14656); test: TOR1A wild-type binding on microarray – cell lysate, small-molecule microarray, lysate, 635/667 nm, primary screen (AID 1149); details: COS7 hTOR1A-WT lysate, 635 nm fluorescence, higher = more signal
# Sequence of Torsin-1A (Homo sapiens) (O14656 whole entry, looked up): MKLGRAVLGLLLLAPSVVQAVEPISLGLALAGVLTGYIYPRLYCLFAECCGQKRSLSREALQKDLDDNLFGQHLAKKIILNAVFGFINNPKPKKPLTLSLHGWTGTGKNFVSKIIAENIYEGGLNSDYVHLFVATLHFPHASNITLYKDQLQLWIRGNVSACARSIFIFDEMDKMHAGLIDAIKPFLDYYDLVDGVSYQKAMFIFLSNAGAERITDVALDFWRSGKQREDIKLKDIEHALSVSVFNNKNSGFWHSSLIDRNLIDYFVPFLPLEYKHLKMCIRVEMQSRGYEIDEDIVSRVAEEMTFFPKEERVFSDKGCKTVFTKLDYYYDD
# Torsin-1A (Homo sapiens) [18] = biological target: Torsin-1A (Homo sapiens) (UniProt O14656); test: torsin A mutant lysate binding on microarrays – cell lysate, small-molecule microarray, COS7 lysate, 635/667 nm fluorescence, primary screen (AID 1150); details: COS7 hTOR1A mutant lysate, 635 nm fluorescence, higher = more signal;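 also: score pools 667 nm emission and signal to noise measuring lysate protein binding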
# [19] = system: Sonic hedgehog protein (Shh); test: Sonic hedgehog microarray binding compounds – biochemical, small-molecule microarray, 635/667 nm fluorescence, primary screen (AID 1151); details: 635 nm fluorescence, higher = more signal;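 also: Shh protein binding to compounds spotted on small-molecule microarray slides; score combines spot fluorescence intensity with signal-to-noise across triplicate slides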
SMILES,composite z-score [1],composite z-score [2],composite z-score [3],composite z-score [4],composite z-score [5],composite z-score [6],z-score [7],composite z-score (Lefty1),composite z-score [8],z-score [9],composite z-score [10],z-score [11],z-score [12],z-score [13],z-score [14],composite z-score [15],composite z-score [16],composite z-score (Torsin-1A (Homo sapiens) [17]),composite z-score (Torsin-1A (Homo sapiens) [18]),composite z-score [19]
COc1cc2c(cc1OC)CN(C(=O)[C@@H]1[C@H]3C(=O)O[C@H](c4ccccc4)[C@H](c4ccccc4)N3[C@H](c3ccccc3OCCO)[C@@]13C(=O)Nc1ccc(C#CC4(O)CCCCCC4)cc13)CC2,1.57,1.17,-0.0242,0.787,0.954,0.513,-0.825,0.895,0.9,-0.877 (inactive),0.0109,-2.91 (inactive),-0.0135 (inactive),-0.788 (inactive),-0.749 (inactive),0.445,-0.0523,0.825,0.827,0.791
C=CCC(OC(C)=O)[C@@H]1[C@@H](N(Cc2cc3ccccc3o2)C(=O)Cc2ccc(F)cc2)c2cc(OCCCO)ccc2N1C(=O)c1ccc2ccccc2n1 (stereo not given in full),0.055,-0.694,0.0919,0.271,0.147,-0.0144,0.728,-0.189,0.0937,-0.997 (inactive),0.705,0.252 (inactive),-0.398 (inactive),3.16 (inactive),0.0063 (inactive),0.0443,-0.142,-0.398,-0.226,0.0974
NC(=O)NCC#Cc1ccc2c(c1)[C@]1(C(=O)N2)[C@H](C(=O)Nc2nc3ccccc3s2)[C@H]2C(=O)O[C@H](c3ccccc3)[C@H](c3ccccc3)N2[C@@H]1c1ccc(O)cc1,-0.198,0.52,0.286,0.629,1.28,0.651,-2.41,0.383,0.696,-1.76 (inactive),0.236,0.0524 (inactive),0.688 (inactive),-1.15 (inactive),-1.58 (inactive),2.27,0.806,0.171,-0.216,0.922
COc1ccccc1CN1C(=O)c2ccccc2[C@](Cc2ccccc2I)(C(=O)NC(C)C)[C@@H]1c1ccc(CO)cc1,1.94,1.24,0.629,0.983,1.14,0.506,1.86,0.773,1.16,1.35 (inactive),0.449,-3.63 (inactive),0.0633 (inactive),-0.0243 (inactive),1.08 (inactive),1.13,0.0422,0.667,1.08,1.78
COc1c(C)cc(-c2cc3c(c(-c4ccccc4)n2)[Si](C(C)C)(C(C)C)OC3)cc1C,0.188,-0.892,-0.353,0.363,0.134,0.514,0.439,-0.135,0.245,0.411 (inactive),0.0775,0.109 (inactive),-0.661 (inactive),-0.491 (inactive),-0.478 (inactive),0.657,-0.0313,0.124,-0.402,0.513
COCCCNC(=O)[C@@]1(Sc2ccc(C)cc2)CC(=O)N(Cc2cc(C(F)(F)F)cc(C(F)(F)F)c2)[C@@H]1c1ccc(CO)cc1,1.79,0.566,0.813,0.248,1.06,0.686,0.727,1.25,-0.271,-0.363 (inactive),0.0054,-0.418 (inactive),0.126 (inactive),0.506 (inactive),-1.15 (inactive),0.072,0.0111,1.27,0.389,1.68
Cc1c(NC(=O)/C(C#N)=C/C=C/c2ccc(N(C)C)cc2)c(=O)n(-c2ccccc2)n1C,1.61,1.18,0.0505,0.449,0.763,0.492,1.43,0.517,1.04,-3.99 (inactive),0.48,-0.853 (inactive),2.09 (inactive),0.595 (inactive),-1.4 (inactive),0.96,0.264,0.314,0.288,0.259
COC(=O)[C@@]1(Cc2ccc(OC)cc2)[C@H]2c3cc(C(=O)N(C)C)n(CCc4c[nH]c5ccc(O)cc45)c3C[C@H]2CN1C(=O)c1ccccc1,0.548,1.21,1.36,0.979,1.01,-0.218,0.74,-0.737,1.28,1.18 (inactive),0.292,-2.69 (inactive),0.255 (inactive),0.383 (inactive),-0.292 (inactive),1.65,0.765,0.0612,0.263,-0.428
CC(C)CNC(=O)[C@@]1(c2ccc([N+](=O)[O-])cc2)CC(=O)N(C2CCCCC2)[C@@H]1c1ccc(CO)cc1I,-0.423,0.676,0.295,-0.106,-0.0906,0.669,1.86,-0.411,1.15,-0.712 (inactive),-0.067,-4.13 (inactive),0.363 (inactive),0.324 (inactive),1.65 (inactive),-0.018,0.0633,-0.149,0.0482,0.425
O=c1cccc(-c2cccc(Cl)c2)o1,0.417,1.11,0.682,0.2,-0.0992,-0.332,0.0374,-0.014,0.11,0.672 (inactive),0.0303,-1.07 (inactive),0.96 (inactive),0.631 (inactive),-1.05 (inactive),0.244,0.0047,0.34,0.617,-0.215
CN1C(=O)C2C=CC(C(O)c3c(F)cccc3Cl)N(Nc3ccccc3)C2C1=O (stereo not given),-0.0126,-0.105,0.464,0.978,1.03,-0.166,1.14,-0.309,1.05,0.565 (inactive),0.438,1.01 (inactive),0.402 (inactive),0.433 (inactive),0.928 (inactive),1.53,0.0374,-0.353,-0.562,-0.206
O=C1NC(=O)C2C1C=CC(C(O)c1cc(C(F)(F)F)cc(C(F)(F)F)c1)N2Nc1ccc(Cl)cc1Cl (stereo not given),0.864,1.05,0.46,-0.607,0.109,-0.544,-0.836,-1.03,0.802,0.172 (inactive),0.465,-1.32 (inactive),-0.673 (inactive),-0.329 (inactive),0.78 (inactive),0.416,0.069,-0.371,0.357,-0.384
